Data published in PubChem BioAssay (NCI).
This is part of a sample that, as a whole, favours compounds with a hit. Of some 83,000 tested, about 20% had one in any assay.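 For each line, cells grew in 96-well plates with the test compound present at a single concentration for 48 hours.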 A number with no mark means an inactive call. Activity calls are given as the source filed them. How the source made its calls: active means growth percent below 10; inactive means the rest.

How the values were obtained:
Assay in all cases: NCI-60 one-dose screen, 48 h (100 = growth as untreated, 0 = no growth, -100 = all killed)
Settings in all cases: 10 µM unless noted
SR leukemia = system: SR leukemia
RPMI-8226 leukemia = system: RPMI-8226 leukemia
OVCAR-8 ovarian = system: OVCAR-8 ovarian
OVCAR-5 ovarian = system: OVCAR-5 ovarian
OVCAR-4 ovarian = system: OVCAR-4 ovarian
SK-OV-3 ovarian = system: SK-OV-3 ovarian
IGROV1 ovarian = system: IGROV1 ovarian
OVCAR-3 ovarian = system: OVCAR-3 ovarian
HS 578T breast = system: HS 578T breast
NCI/ADR-RES ovarian = system: NCI/ADR-RES ovarian
T-47D breast = system: T-47D breast
BT-549 breast = system: BT-549 breast
MDA-MB-435 melanoma = system: MDA-MB-435 melanoma
SW-620 colon = system: SW-620 colon
MCF7 breast = system: MCF7 breast
HCT-116 colon = system: HCT-116 colon
HCC-2998 colon = system: HCC-2998 colon
KM12 colon = system: KM12 colon

| SMILES | growth (SR leukemia) | growth (RPMI-8226 leukemia) | growth (OVCAR-8 ovarian) | growth (OVCAR-5 ovarian) | growth (OVCAR-4 ovarian) | growth (SK-OV-3 ovarian) | growth (IGROV1 ovarian) | growth (OVCAR-3 ovarian) | growth (HS 578T breast) | growth (NCI/ADR-RES ovarian) | growth (T-47D breast) | growth (BT-549 breast) | growth (MDA-MB-435 melanoma) | growth (SW-620 colon) | growth (MCF7 breast) | growth (HCT-116 colon) | growth (HCC-2998 colon) | growth (KM12 colon) |
| --- | --- | --- | --- | --- | --- | --- | --- | --- | --- | --- | --- | --- | --- | --- | --- | --- | --- | --- |
| Cc1cc(N/N=C/c2nc(-c3ccc(Cl)cc3)oc2C)c2cc(Cl)ccc2n1 | -6.42% (active) | -35.5% (active) | 10.4% | 87.2% | -84.5% (active) | 100% | 66.3% | -34.3% (active) | 73.1% | 18% | 77% | 91.2% | -29.7% (active) | -69.3% (active) | -86.2% (active) | -47.1% (active) | 103% | 53.6% |
| COc1cc(NCCCCN=C(N)N)c2ncccc2c1 | 116% | 87.7% | 60.8% | 86.7% | -99.4% (active) | 88.3% | 56.8% | 8.54% (active) | 94% | 104% | 18% | 54.4% | 104% | 80.8% | -48% (active) | 79.1% | 84.3% | 47.5% |
| O=C1C=CC(=O)N1c1ccc(Cc2ccc(N3C(=O)C=CC3=O)cc2)cc1 | 92.6% | 81.6% | 103% | 86.4% | 201% | 101% | 89.7% | 125% | 94.7% | 99.4% | 89.8% | 95.8% | 104% | 110% | 89.5% | 89% | 102% | 100% |
| C=C1CC[C@@H]2[C@](C)(COC(C)=O)[C@H](OC(C)=O)CC[C@@]2(C)[C@@H]1CC(NCc1ccc(F)cc1)C1=CCOC1=O (stereo partly specified) | 7.69% (active) | 1.27% (active) | 18.6% | 99% | 30.9% | 94.3% | 48.3% | 23.7% | 72.5% | 28.3% | 26.6% | 28.7% | 32.7% | 32% | 16.6% | 33.7% | 89.3% | 46.5% |
| O=C(O)c1c([N+](=O)[O-])cnc2ccccc12 | 135% | 108% | 96.2% | 99.1% | 107% | 93% | 106% | 118% | 113% | 96.7% | 83.5% | 96.7% | 102% | 101% | 93% | 97.5% | 100% | 111% |
| O=C(/C=C\c1cccc([N+](=O)[O-])c1)c1ccccc1 | 12.7% | 0.104% (active) | 74.1% | 111% | 54.4% | 115% | -53% (active) | -83% (active) | 86.5% | 83.6% | -5.11% (active) | 90.1% | 65.7% | -30.1% (active) | -9.56% (active) | -68.3% (active) | 10.9% | -49.7% (active) |
| COc1cc(/C=C2\CN(C(=O)CCN3CCC(=NO)CC3)C/C(=C\c3cc(OC)c(OC)c(OC)c3)C2=O)cc(OC)c1OC | 9.11% (active) | -40.1% (active) | 1.55% (active) | -65.4% (active) | -82.4% (active) | -7.89% (active) | -53.4% (active) | -97.6% (active) | 6.39% (active) | 9.97% (active) | 4.37% (active) | -81.4% (active) | -81.9% (active) | -74.5% (active) | -54.3% (active) | -56.7% (active) | -79.8% (active) | -83.9% (active) |
| O=C(O)c1ccccc1Nc1cccc(S(F)(F)(F)(F)F)c1 | 99.1% | 100% | 98.9% | 115% | 102% | 87.4% | 99.8% | 95% | 99.2% | 106% | 85.8% | 106% | 101% | 94% | 93.1% | 98.3% | 108% | 100% |
| COc1cc(/C=N\NC(=O)CN2CCN(c3cc4c(cc3F)c(=O)c(C(=O)N/N=C/c3ccc(O)c(OC)c3)cn4C3CC3)CC2)ccc1O | 33.9% | 31.2% | 61.7% | 98.2% | 47.8% | 106% | 63.7% | 14.4% | 63.5% | 99.9% | -1.62% (active) | 56% | 55% | 57.2% | 12.5% | 53.6% | 7.72% (active) | 20.5% |
| OC(c1cc(-c2ccccc2)nc2ccc(Cl)cc12)C1CCCCN1 (stereo unspecified) | -25.8% (active) | 13.1% | 33.1% | 58.8% | 79% | 89.1% | 53.4% | 67.5% | 61.6% | 68.5% | 19.9% | 91.5% | 42.6% | 21.2% | -41% (active) | 33.4% | -87.7% (active) | 6.52% (active) |
| Nc1nc2c(c3ncccc13)C(c1ccc(Cl)c(Cl)c1)Cc1ncccc1-2 (stereo unspecified) | 0.136% (active) | 15.8% | 34.2% | 81.3% | 67.6% | 19.7% | 50.8% | -8.92% (active) | 31.5% | 4% (active) | 16% | 31.1% | 6.95% (active) | 21.7% | 12.2% | 18.4% | 41.7% | 21.5% |
| Oc1c(Cl)cc(Cl)cc1CNc1nccnn1 | 93.5% | 105% | 108% | 101% | 106% | 107% | 96.3% | 92.1% | 114% | 98.5% | 105% | 105% | 99.3% | 102% | 99.2% | 98.1% | 98.6% | 93.1% |
| O=C(CN1CCN(c2cc3c(cc2F)c(=O)c(C(=O)N/N=C/c2ccccc2)cn3C2CC2)CC1)N/N=C\c1ccccc1 | 61% | 39.2% | 73.9% | 98.6% | 89.8% | 124% | 54.4% | 77% | 84.8% | 77.1% | 92% | 65.2% | 78.6% | 87.8% | 53.2% | 70.7% | 91% | 71.1% |
| CCCCNP1(NCCCC)=NP(NCCCC)(NCCCC)=NP(NCCCC)(NCCCC)=NP(NCCCC)(NCCCC)=N1 | -51.8% (active) | -41.7% (active) | 16.7% | 16.7% | 16.9% | 7.65% (active) | 30.7% | -48.7% (active) | -7.98% (active) | 97.2% | -5.86% (active) | 45.4% | 6.7% (active) | 6.12% (active) | -7.14% (active) | 0.711% (active) | -24.9% (active) | -24.7% (active) |
| OCCNCCNc1c2ccccc2nc2ccccc12 | 43.9% | 90.8% | 46.3% | 114% | 63.9% | 78% | 96.7% | 65.6% | 88.4% | 89.1% | 39.6% | 103% | 89.4% | 59.5% | 23.4% | 37.7% | 52.6% | 55.6% |
| O=C1c2cc3c(cc2-c2c1c1cc(Cl)c(Cl)cc1c(=O)n2CCCn1ccnc1)OCO3 | -13.4% (active) | -0.183% (active) | 8.55% (active) | 25.9% | 30.1% | -3.8% (active) | 24.4% | 5.18% (active) | 66.7% | 4.47% (active) | 0.538% (active) | 19.1% | 18.5% | 25.6% | 1.23% (active) | 3.49% (active) | 28.6% | 6% (active) |
| CNC(=O)c1cc(Oc2ccc3nc(NC(=O)Nc4ccc(N5CCC(N(C)C)CC5)cc4)sc3c2)ccn1 | 0.621% (active) | 74.2% | 89.3% | 114% | 80.7% | 102% | 89% | 90.1% | 80.9% | 110% | 78.1% | 98.7% | 98.8% | 71.6% | 67.7% | 39% | 95.4% | 60.4% |
